The record followed here is ChEMBL document CHEMBL2218924, “A broad activity screen in support of a chemogenomic map for kinase signalling research and drug discovery” (Biochem J, 2013).

The structures appear in SMILES notation.

The target in assay [1] is T1, Ephrin type-B receptor 1 (Homo sapiens) (UniProt P54762).
T1 sequence (whole entry): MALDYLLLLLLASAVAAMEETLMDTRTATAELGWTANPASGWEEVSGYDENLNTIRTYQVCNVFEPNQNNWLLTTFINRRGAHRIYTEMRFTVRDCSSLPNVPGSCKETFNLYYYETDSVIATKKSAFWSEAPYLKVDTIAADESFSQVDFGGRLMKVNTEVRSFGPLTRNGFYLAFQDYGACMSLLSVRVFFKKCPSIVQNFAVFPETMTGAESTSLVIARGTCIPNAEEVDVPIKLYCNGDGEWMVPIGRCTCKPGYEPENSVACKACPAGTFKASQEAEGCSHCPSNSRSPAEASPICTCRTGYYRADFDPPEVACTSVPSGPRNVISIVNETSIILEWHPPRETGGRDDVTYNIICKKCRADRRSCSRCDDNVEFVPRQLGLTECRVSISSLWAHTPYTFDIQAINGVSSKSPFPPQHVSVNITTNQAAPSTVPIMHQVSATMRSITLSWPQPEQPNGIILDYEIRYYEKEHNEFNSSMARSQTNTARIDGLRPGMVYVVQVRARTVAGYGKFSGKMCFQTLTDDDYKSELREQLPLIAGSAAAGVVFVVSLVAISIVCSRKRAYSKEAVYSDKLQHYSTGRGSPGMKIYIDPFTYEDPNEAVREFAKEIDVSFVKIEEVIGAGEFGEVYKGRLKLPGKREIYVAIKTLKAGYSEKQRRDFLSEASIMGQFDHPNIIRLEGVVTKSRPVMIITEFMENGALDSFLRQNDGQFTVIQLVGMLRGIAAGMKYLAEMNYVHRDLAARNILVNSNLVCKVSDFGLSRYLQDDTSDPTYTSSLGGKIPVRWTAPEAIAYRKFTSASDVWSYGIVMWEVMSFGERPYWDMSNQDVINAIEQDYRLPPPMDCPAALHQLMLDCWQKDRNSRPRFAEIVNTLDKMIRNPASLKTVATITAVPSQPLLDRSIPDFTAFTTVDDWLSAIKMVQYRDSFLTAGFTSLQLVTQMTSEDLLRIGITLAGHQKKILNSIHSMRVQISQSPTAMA
As to conditions: at 10 µM; call rule not given here.

The target of assay [2] is T2, Ephrin type-B receptor 2 (Homo sapiens) (UniProt P29323).
T2 sequence (whole entry): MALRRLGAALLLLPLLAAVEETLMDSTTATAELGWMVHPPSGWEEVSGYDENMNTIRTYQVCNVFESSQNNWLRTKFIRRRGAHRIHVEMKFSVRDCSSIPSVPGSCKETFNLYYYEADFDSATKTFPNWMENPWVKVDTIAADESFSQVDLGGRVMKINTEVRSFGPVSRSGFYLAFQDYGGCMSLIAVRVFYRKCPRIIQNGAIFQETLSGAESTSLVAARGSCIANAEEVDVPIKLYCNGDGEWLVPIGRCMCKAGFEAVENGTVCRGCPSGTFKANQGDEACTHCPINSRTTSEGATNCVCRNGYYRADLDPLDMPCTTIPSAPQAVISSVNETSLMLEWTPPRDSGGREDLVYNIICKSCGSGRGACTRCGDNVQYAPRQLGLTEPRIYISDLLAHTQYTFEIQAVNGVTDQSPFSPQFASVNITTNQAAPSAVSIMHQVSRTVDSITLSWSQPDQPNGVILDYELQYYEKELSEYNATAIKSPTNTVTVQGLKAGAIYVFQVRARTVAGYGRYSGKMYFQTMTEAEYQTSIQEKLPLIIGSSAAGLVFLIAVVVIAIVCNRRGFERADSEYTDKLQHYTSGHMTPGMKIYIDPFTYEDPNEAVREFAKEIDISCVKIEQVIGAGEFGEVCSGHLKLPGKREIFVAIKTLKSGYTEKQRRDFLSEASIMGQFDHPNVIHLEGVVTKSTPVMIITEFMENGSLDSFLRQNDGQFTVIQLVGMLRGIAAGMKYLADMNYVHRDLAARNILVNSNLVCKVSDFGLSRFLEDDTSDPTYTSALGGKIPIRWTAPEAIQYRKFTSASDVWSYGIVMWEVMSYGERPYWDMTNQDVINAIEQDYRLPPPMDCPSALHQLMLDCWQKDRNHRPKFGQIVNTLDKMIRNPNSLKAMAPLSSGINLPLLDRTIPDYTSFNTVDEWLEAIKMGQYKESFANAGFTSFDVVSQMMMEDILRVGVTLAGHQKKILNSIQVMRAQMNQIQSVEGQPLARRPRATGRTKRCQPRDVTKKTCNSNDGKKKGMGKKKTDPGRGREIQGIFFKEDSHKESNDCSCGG
Particulars: at 1 µM.

The target of assay [3] is T2, Ephrin type-B receptor 2 (Homo sapiens). As to conditions: at 10 µM.
In assay [4] the target is T3, Ephrin type-B receptor 3 (Homo sapiens) (UniProt P54753).
T3 sequence (whole entry): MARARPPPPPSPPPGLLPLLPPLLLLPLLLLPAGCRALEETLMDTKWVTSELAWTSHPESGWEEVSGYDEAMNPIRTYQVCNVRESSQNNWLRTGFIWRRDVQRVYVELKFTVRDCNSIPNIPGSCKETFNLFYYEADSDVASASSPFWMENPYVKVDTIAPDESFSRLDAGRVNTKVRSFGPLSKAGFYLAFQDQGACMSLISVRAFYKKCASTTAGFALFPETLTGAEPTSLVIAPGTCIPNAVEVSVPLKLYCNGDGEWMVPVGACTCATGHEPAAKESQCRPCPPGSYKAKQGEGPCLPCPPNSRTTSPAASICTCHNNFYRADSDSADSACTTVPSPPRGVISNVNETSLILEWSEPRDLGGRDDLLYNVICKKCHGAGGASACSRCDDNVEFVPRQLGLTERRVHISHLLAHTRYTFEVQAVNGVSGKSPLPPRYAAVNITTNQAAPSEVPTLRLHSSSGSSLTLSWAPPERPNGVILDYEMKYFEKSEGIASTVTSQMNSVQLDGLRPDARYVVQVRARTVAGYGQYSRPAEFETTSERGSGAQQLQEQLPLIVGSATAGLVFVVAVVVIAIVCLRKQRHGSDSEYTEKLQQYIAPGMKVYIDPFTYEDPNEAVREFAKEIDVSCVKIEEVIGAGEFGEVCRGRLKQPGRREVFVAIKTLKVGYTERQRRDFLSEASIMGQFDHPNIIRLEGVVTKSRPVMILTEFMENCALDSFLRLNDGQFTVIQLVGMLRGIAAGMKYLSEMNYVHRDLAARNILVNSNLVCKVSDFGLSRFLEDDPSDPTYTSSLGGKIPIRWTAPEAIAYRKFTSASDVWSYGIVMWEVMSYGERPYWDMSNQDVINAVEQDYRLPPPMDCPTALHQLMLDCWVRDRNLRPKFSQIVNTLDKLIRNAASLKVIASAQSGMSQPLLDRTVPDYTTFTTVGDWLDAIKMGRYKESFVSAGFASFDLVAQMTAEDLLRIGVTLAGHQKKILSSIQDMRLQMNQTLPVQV
Particulars: at 1 µM.

Assay [5] deals with T3, Ephrin type-B receptor 3 (Homo sapiens). As to conditions: at 10 µM.
Assay [6] has as its target T4, Ephrin type-B receptor 4 (Homo sapiens) (UniProt P54760).
T4 sequence (whole entry): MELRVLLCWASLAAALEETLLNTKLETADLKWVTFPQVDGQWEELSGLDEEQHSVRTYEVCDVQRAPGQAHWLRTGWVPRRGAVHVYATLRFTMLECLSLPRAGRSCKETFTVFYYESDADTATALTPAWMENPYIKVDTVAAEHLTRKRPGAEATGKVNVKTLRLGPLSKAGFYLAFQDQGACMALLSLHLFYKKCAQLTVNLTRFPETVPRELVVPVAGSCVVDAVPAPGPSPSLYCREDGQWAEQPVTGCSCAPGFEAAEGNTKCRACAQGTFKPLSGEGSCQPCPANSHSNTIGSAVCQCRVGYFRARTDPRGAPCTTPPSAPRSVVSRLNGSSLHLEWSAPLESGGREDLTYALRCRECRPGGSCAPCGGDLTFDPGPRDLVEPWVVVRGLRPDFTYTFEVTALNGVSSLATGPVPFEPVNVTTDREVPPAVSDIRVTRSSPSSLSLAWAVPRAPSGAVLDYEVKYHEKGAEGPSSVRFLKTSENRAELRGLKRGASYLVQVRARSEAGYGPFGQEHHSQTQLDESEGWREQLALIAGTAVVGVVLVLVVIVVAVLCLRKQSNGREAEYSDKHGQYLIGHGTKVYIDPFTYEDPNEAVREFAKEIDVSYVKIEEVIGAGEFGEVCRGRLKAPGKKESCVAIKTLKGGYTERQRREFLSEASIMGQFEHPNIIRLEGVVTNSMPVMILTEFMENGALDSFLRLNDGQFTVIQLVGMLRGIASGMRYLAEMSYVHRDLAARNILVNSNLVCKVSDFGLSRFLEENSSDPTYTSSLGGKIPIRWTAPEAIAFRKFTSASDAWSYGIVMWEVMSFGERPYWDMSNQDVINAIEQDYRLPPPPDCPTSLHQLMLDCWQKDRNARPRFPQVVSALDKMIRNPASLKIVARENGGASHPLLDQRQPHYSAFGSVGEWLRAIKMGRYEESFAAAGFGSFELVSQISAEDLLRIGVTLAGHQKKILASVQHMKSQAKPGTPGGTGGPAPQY
Particulars: at 1 µM.

Assay [7] concerns the target T4, Ephrin type-B receptor 4 (Homo sapiens). As to conditions: at 10 µM.
Assay [8] concerns the target Receptor tyrosine-protein kinase erbB-4 (Homo sapiens) (UniProt Q15303). As to conditions: at 1 µM.
Assay [9] has the same target. As to conditions: at 10 µM.
The target in assay [10] is Focal adhesion kinase 1 (Homo sapiens) (UniProt Q05397). Particulars: at 1 µM.
Sequence of Focal adhesion kinase 1 (Homo sapiens) (Q05397 2-1052 limits assumed): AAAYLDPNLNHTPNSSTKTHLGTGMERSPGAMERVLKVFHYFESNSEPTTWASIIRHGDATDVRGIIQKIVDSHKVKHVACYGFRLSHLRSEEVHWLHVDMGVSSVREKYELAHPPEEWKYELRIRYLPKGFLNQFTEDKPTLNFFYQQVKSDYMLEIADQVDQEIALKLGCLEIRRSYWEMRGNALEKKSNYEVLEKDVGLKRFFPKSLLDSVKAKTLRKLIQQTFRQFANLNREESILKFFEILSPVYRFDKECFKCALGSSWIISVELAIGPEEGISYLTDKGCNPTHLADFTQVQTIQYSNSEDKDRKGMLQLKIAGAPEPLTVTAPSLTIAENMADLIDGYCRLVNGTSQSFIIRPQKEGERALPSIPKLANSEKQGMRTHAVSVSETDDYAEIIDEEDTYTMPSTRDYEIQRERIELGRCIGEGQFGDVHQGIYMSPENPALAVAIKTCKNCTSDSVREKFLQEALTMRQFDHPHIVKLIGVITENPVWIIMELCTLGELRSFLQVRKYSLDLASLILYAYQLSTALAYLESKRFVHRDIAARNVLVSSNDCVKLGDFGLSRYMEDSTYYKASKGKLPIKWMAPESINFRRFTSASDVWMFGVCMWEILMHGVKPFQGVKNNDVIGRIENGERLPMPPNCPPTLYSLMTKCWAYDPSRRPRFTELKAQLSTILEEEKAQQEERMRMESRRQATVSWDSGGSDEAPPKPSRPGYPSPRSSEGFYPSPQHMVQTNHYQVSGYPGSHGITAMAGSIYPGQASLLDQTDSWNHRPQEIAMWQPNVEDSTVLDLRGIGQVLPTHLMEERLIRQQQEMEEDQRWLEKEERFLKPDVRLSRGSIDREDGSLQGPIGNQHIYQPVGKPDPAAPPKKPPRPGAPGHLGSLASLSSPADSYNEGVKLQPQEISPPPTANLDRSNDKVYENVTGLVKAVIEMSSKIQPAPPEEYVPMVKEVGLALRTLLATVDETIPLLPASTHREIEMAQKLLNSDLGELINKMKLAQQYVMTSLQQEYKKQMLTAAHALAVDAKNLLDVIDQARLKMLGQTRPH

Sequence of Receptor tyrosine-protein kinase erbB-4 (Homo sapiens) (Q15303 whole entry): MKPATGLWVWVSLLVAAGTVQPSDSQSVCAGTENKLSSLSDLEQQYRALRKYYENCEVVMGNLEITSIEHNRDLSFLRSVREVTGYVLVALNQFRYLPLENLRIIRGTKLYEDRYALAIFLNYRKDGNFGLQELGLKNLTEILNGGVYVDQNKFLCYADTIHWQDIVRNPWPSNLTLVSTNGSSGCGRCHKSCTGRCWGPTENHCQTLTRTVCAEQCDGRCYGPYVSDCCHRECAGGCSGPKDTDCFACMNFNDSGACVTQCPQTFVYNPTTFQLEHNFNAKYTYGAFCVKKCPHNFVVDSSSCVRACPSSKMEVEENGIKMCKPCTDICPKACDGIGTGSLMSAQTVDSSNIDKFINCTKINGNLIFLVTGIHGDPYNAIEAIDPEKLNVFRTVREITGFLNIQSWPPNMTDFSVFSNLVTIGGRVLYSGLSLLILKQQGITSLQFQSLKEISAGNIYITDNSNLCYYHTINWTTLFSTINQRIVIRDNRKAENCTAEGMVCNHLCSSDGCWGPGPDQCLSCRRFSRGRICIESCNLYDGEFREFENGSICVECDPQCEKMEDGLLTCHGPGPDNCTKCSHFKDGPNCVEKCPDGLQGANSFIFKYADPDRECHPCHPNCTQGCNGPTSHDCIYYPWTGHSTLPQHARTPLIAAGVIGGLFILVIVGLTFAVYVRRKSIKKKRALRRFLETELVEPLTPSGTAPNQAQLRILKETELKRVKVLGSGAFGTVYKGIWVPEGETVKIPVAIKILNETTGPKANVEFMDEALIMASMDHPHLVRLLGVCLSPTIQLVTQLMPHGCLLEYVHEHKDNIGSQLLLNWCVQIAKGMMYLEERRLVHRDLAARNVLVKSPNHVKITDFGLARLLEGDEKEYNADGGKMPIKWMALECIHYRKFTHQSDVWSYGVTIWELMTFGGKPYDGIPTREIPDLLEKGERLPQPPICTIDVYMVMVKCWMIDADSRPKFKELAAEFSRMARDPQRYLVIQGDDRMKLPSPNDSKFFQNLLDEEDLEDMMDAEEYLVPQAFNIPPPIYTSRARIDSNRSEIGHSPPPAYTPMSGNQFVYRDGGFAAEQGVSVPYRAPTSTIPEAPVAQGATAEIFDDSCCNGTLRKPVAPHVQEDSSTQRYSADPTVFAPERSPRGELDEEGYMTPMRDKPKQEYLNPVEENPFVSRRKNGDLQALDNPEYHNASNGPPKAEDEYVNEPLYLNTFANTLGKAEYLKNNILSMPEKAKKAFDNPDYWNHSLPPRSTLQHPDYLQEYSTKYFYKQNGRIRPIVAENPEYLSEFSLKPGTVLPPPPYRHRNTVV

The residual activity is the signal under treatment as a percentage of the control signal. For `O=C1NC(=O)c2cc(Nc3ccc(F)cc3)c(Nc3ccc(F)cc3)cc21`, the residual activity in assay [1] is 60%; in assay [2], 105%; in assay [3] it was 69%; in assay [4], 100% (inactive); in assay [5], 105%; in [6], 95%. Moreover, the residual activity stood at 56% in [7], 87% in assay [8], 35% in assay [9] and 137% in [10].
